# Compounds without any hit were thinned out: in the full panel of roughly 79,000, 15% have a hit. A number with no mark means an inactive call. Calls of active or inactive are those of the source. Cut-off read from the data, not from the text of the source: active = growth inhibition above about 70%; inactive = the rest.
# How the values were obtained:
# [1] = NCI Yeast Anticancer Drug Screen. Data for the rad50 strain (AID 155);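 note: 0% = growth of vehicle-only cultures of the same strain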; details: S. cerevisiae rad50 strain growth inhibition; at 50.0 µM; stronger effect = higher value
# How it was run: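 Cells are treated with compound, grown, and their growth is then scored against vehicle-only cultures of the same repair-deficient yeast strain.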
# [2] = NCI Yeast Anticancer Drug Screen. Data for the mec2-1 strain (AID 157); details: S. cerevisiae mec2-1 strain, at 50.0 µM, stronger effect = higher value
# How it was run: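 Strain: mec2-1 (DNA repair/cell cycle alteration). Compound exposure, then growth measured; inhibition expressed relative to vehicle.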
# [3] = NCI Yeast Anticancer Drug Screen. Data for the sgs1 mgt1 strain (AID 161);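 note: 0% = growth of cultures given vehicle only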; details: S. cerevisiae sgs1 mgt1 strain, at 50.0 µM, stronger effect = higher value
# How it was run: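 Test agents were incubated with a DNA-repair-mutant yeast strain. Growth was then read and compared against vehicle-treated controls.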
# [4] = NCI Yeast Anticancer Drug Screen. Data for the cln2 rad14 strain (AID 165);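 note: 0% = growth equal to vehicle treated cultures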; details: S. cerevisiae cln2 rad14 strain, at 50.0 µM, stronger effect = higher value
# How it was run: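 Compounds are applied to the cln2 rad14 yeast strain, and growth is then compared with that of vehicle-treated cultures to give inhibition.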
# [5] = NCI Yeast Anticancer Drug Screen. Data for the bub3 strain (AID 167); details: S. cerevisiae bub3 mutant strain, at 50.0 µM, stronger effect = higher value
# How it was run: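 Part of a panel of yeast mutants defective in DNA damage repair or cell cycle regulation. Each strain is grown with compound, and inhibition is calculated relative to solvent-treated cultures.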
# [6] = NCI Yeast Anticancer Drug Screen. Data for the mlh1 rad18 strain (AID 175); details: S. cerevisiae mlh1 rad18 strain growth inhibition; at 50.0 µM; stronger effect = higher value
# How it was run: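 Read-out is yeast growth inhibition, calculated against vehicle-only controls. The compound was applied to a strain engineered with DNA damage repair alterations.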
Compound,growth inhibition [1],growth inhibition [2],growth inhibition [3],growth inhibition [4],growth inhibition [5],growth inhibition [6]
O=C(Cc1cccc(CC(=O)c2ccccc2)n1)c1ccccc1,9.25%,-4.75%,18.5%,-52.2%,-43%,10.4%
CC(=O)CCC(CCCC(CCC(C)=O)[N+](=O)[O-])[N+](=O)[O-] (stereo unspecified),-7.3%,15.3%,0.9%,-9.4%,13.9%,4.15%
CONCC(=O)c1ccc(SC)cc1,-18.4%,0.6%,-13.8%,-21.8%,-9.7%,0%
CC(=O)Oc1cccc2c1ccc1nonc12,1.75%,0.35%,-2.2%,-49.8%,-11.4%,-3%
Nc1nc(N)c2nnsc2n1,13.7%,-5.05%,13.3%,16.6%,14.4%,2.9%
COC(=O)c1ccc(SCCC(C)=O)cc1,-8%,5.3%,-12.1%,9.9%,25.9%,0.7%
COC(=O)/C(=N\NC(N)=O)C(C#N)c1ccccc1 (stereo unspecified),-12.5%,-1.85%,-5.75%,-29.9%,6.7%,-4.8%
CCCCCCC(=O)OC[n+]1ccc2c(C)c3[nH]c4ccc(OC)cc4c3c(C)c2c1,87% (active),91.2% (active),89.8% (active),88.7% (active),86% (active),91.1% (active)
CC(=O)c1sc2c(c1OC(=O)c1ccco1)c(=O)n(-c1ccccc1)c(=S)n2-c1ccccc1,20.8%,18.2%,23.7%,25.6%,6.85%,33.9%
S=C(SSSC(=S)N(C1CCCCC1)C1CCCCC1)N(C1CCCCC1)C1CCCCC1,1.5%,3.7%,10.1%,1.45%,-5.9%,17.2%
CCOc1ccc(NC(=O)Nc2cccc(Cl)c2C)cc1,0.45%,9.25%,11.4%,-13.8%,9.85%,-20.6%
CCNC(=O)C1CCCN1C(=O)C(CCCN=C(N)N)NC(=O)C(CC(C)C)NC(=O)C(Cc1c[nH]c2ccccc12)NC(=O)C(Cc1ccc(O)cc1)NC(=O)C(CO)NC(=O)C(Cc1c[nH]c2ccccc12)NC(=O)C(Cc1cnc[nH]1)NC(=O)C1CCC(=O)N1 (stereo unspecified),-11.6%,-10.6%,-18.5%,-21.6%,6.05%,10.2%
CCC(=O)Oc1ccccc1C(C)C,9.8%,-14.6%,1.9%,8.55%,-6.25%,12.2%
CCN(CC)Cc1cc(N=Nc2cccc3ccccc23)c2ccccc2c1O,31.6%,11.4%,30.1%,24.9%,-3.15%,35.7%
O=C(NCCNC(=O)c1cc(Cl)cc(Cl)c1O)c1cc(Cl)cc(Cl)c1O,-1.35%,11.4%,9.3%,-18.4%,-4.9%,21.8%
O=[N+]([O-])c1ccc(N/N=C/c2ccc(CO)cc2)c([N+](=O)[O-])c1,4%,-5.65%,18.1%,-13.9%,6.1%,17.2%
Cc1cc(=O)n(C)c2ccc(N)cc12,-3.85%,3.75%,-4%,-14.8%,10.5%,1.85%
CCOC(=O)CCC1(C)OCC(O)CO1 (stereo unspecified) (tested in a mixture with another compound),-11.1%,-5.25%,-5.6%,-2.85%,-16.6%,-25.8%

Compound,growth inhibition [1],growth inhibition [2],growth inhibition [3],growth inhibition [4],growth inhibition [5],growth inhibition [6]
COc1cc([C@@H]2OC(=O)C3C2C(=O)O[C@H]3c2ccc(O)c(OC)c2)ccc1O (stereo partly specified),7.55%,14.2%,9.25%,17.4%,0.55%,24.2%
CCOc1ccc(NC(=O)CC2SC(=Nc3ccc(C)cc3)NC2=O)cc1 (stereo unspecified),-12.7%,-38.5%,-5.3%,4.35%,-31.9%,-38%
C=C1CC[C@@H]2C(C)(C)CCC[C@@]2(C)[C@@H]1Cc1cc(O)ccc1O,86.8% (active),88.6% (active),87% (active),87.2% (active),87.9% (active),87.5% (active)
O=C1CCC(C2(O)c3ccccc3-c3ccccc32)C(=O)N1 (stereo unspecified),-20.7%,-16.1%,-22.3%,22.4%,4.65%,1.4%
O=C(NC(NC(NC(=O)c1ccc([N+](=O)[O-])cc1)c1ccc([N+](=O)[O-])cc1)c1ccc([N+](=O)[O-])cc1)c1ccc([N+](=O)[O-])cc1 (stereo unspecified),3.35%,-10.4%,1.65%,-24.9%,-5.3%,-7.95%
CCOc1cccc(/C=N/N=C2\C(=O)Nc3c(Cl)cc(Cl)cc32)c1O,22.2%,15.6%,39.9%,40.8%,34.1%,83.2% (active)
CCN(CCO)CC(=O)c1cc(Cl)ccc1OC,-3.85%,13.6%,16.2%,-37%,6.55%,19.4%
c1ccc(CN[C@]23C4C5CC6C7C5C2C7[C@@](NCc2ccccc2)(C64)N3Cc2ccccc2)cc1 (stereo partly specified),2.7%,-1.05%,-11.8%,-37.4%,-0.85%,5.25%
CC(C)C(C(N)=O)C(C)(C)C (stereo unspecified),1.1%,4.2%,14.9%,8.6%,-7.5%,-9.55%
Cn1c2ccccc2c(=O)c2cc(NC(=O)CCCCCCCC(=O)Nc3ccc4c(c3)c(=O)c3ccccc3n4C)ccc21,-10.7%,-12.8%,-10.7%,-12.6%,-27.2%,-1.45%
Cc1cccc(C)c1NC(=O)Oc1ccc(Cl)cc1Cc1ccccc1,98.5% (active),99.5% (active),99.6% (active),98.9% (active),99.3% (active),99.3% (active)
Oc1ccc(C=Nc2ccccc2)c(O)c1O,-12.7%,-24.4%,-4.9%,-7.25%,-9.7%,6.2%
O=C(CCc1nnc2s/c(=C\c3ccccc3)c(=O)n12)Nc1cc(Cl)ccc1Cl,-30.9%,-1.6%,-18.4%,16.4%,4.95%,-1.45%
Nc1ccc(S(=O)(=O)CCO)cc1,1.1%,-7.5%,4.65%,4.45%,-5.6%,3.6%
CN(C)C(=S)/N=C1\SCS(=O)(=O)N1C,14.2%,6.55%,-6%,7.7%,-6.6%,9.15%
CC1(C)NN=C([N+](=O)[O-])C1c1ccccc1 (stereo unspecified),5.95%,10.7%,7.2%,-14.4%,-11%,6.65%
CN1CCN(CC(=O)N2c3ccccc3Sc3cc4ccccc4cc32)CC1,2.3%,-3.3%,-30%,-1.95%,-13.7%,28.6%
CCC(=O)NCCO,-26.9%,-17.7%,-5.65%,-103%,-9%,-5.25%
